In the library only some 9.9% were active in any assay of this set; here they are far more common.
HPGD block = qHTS Assay for Inhibitors of HPGD (15-Hydroxyprostaglandin Dehydrogenase); 15-hydroxyprostaglandin dehydrogenase [NAD(+)] (Homo sapiens), P15428; purified HPGD, NADH fluorescence kinetic, PGE2 substrate; Potency, µM, actives largely listed as inhibitors; hit rate 4.3% among 150,000; active = well fitted inhibition curve with a large enough effect, not every such curve was filed as active; inconclusive = small, poorly fitted or top-dose-only effect, or another doubt; inactive = no such curve, though single readings can be large or run the other way
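NADH formation kinetics: reaction with 30 uM PGE2 and 1 mM NAD+ (final), 20 nM enzyme, Tris-HCl pH 8 with Tween 20, after 15 min compound preincubation at room temperature. Fluorescence change, last versus first of five reads.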
JMJD2E inh = qHTS Assay for Inhibitors of Human Jumonji Domain Containing 2E (JMJD2E). Lysine-specific demethylase 4E (Homo sapiens), B2RXH2. JMJD2E catalytic domain, FDH-coupled NADH fluorescence (FDH is formaldehyde dehydrogenase). Potency, µM (titrated, usually from 57.1 µM), usual class: inhibitors. hit rate 1.6% among 230,000. AID 2147, 2009; active = well fitted inhibition curve with a large enough effect, not every such curve was filed as active; inconclusive = small, poorly fitted or top-dose-only effect, or another doubt; inactive = no such curve, though single readings can be large or run the other way; note: nearly all actives have a fitted effect of over 50% in size
Tau fibril ThT = qHTS for Inhibitors of Tau Fibril Formation, Thioflavin T Binding | recombinant tau K18 P301L, heparin-induced fibrillization, ThT fluorescence | Potency, µM (doses to about 57.4 µM), usual class: inhibitors | hit rate 2.1% among 270,000 | AID 1460, 2008; note: nearly all actives have a fitted effect of over 55% in size
Target sequence (P10636 561-689 P618L limits assumed): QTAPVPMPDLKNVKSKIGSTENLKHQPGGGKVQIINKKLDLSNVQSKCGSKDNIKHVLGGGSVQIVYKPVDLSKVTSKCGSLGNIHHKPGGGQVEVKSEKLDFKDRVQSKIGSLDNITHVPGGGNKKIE
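Heparin-induced (20 uM) aggregation of recombinant human K18 P301L tau, 15 uM unlabeled with 0.24 uM labeled, pH 7 acetate buffer, 6 hr at 37 C with compound. Fibrils quantified by 30 uM ThT fluorescence after 1 hr ambient incubation.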
ALDH1A1 inh = qHTS Assay for Inhibitors of Aldehyde Dehydrogenase 1 (ALDH1A1) | hit rate 7.3% among 220,000 | Purified ALDH1A1, NADH fluorescence, propionaldehyde substrate | Aldehyde dehydrogenase 1A1 (Homo sapiens), P00352 | AID 1030, 2008 | Potency, µM (top dose mostly 75.3 µM), actives largely listed as inhibitors; active = well fitted inhibition curve with a large enough effect, not every such curve was filed as active; inconclusive = small, poorly fitted or top-dose-only effect, or another doubt; inactive = no such curve, though single readings can be large or run the other way
Target sequence (P00352 whole entry, looked up): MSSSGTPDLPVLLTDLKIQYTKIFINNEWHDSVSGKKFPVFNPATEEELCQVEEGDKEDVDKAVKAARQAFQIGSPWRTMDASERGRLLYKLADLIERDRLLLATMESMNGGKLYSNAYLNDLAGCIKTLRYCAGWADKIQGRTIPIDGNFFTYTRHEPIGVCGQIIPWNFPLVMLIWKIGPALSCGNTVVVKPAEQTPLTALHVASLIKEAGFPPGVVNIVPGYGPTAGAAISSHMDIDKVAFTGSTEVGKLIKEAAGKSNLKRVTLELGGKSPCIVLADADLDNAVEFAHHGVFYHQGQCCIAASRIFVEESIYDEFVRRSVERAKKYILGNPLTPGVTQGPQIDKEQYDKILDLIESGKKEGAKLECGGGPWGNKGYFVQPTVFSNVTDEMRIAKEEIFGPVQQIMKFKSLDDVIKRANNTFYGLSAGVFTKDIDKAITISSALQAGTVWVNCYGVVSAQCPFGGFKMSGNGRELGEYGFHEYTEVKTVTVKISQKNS
Tau fibril FP = qHTS for Inhibitors of Tau Fibril Formation, Fluorescence Polarization; K18 P301L tau heparin fibrillization, Alexa594 FP, 6 h; Potency, µM (doses to about 57.7 µM), hits mostly inhibitors; Microtubule-associated protein tau (Homo sapiens), P10636; hit rate 0.39% among 280,000; AID 1468, 2008; note: nearly all actives have a fitted effect of over 55% in size
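Human tau K18 […] P301L fragment, 15 uM unlabeled plus 0.24 uM Alexa 594-labeled tau (final), with compound and 20 uM heparin in 100 mM sodium acetate pH 7; 6 hr at 37 C, then Alexa 594 FP read.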
Tau fluor cs = Counterscreen qHTS for Inhibitors of Tau Fibril Formation, Fluorescence Polarization | tau K18 P301L (four-repeat tau fragment) Alexa594 fluorescence, heparin fibrillization | Potency, µM (series often up to 57.7 µM) | hit rate 0.93% among 280,000; note: nearly all actives have a fitted effect of over 55% in size
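Human K18 P301L tau (15 uM unlabeled plus 0.24 uM Alexa 594-labeled, final) in 100 mM sodium acetate pH 7 was mixed with compound and 20 uM heparin and incubated 6 hr at 37 C.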
Hits are given with their value; [ ] = dose if it differs, or a comment. Unless noted, calls come from the whole dose curve; as a rule, active = well fitted curve in the direction sought with a large enough effect; inconclusive = small, poorly fitted or top-dose-only effect, or another doubt; inactive = no such curve, though single readings can be large; an effect the other way counts as inactive or inconclusive.

Screening CN(C(=O)c1ccccc1Cl)C1CCCCC1 returned HPGD block 28µM, JMJD2E inh inactive, Tau fibril ThT inactive, ALDH1A1 inh inactive, Tau fibril FP inactive and Tau fluor cs inactive.
`O=c1c2cn[nH]c2[nH]c(=S)n1-c1ccccc1` gave HPGD block 28.2µM, JMJD2E inh inactive, Tau fibril ThT inactive, ALDH1A1 inh inconclusive, Tau fibril FP inconclusive and Tau fluor cs inactive.
`CCC(CC)C(=O)Nc1nnc(S(=O)(=O)N(C)c2cc(C)cc(C)c2)s1` gave Tau fibril ThT inactive, Tau fibril FP inactive and Tau fluor cs inactive.
CCCSc1ncnc2c1oc1ccccc12 was read as HPGD block 20µM, JMJD2E inh inactive, Tau fibril ThT inactive, ALDH1A1 inh inconclusive, Tau fibril FP inactive and Tau fluor cs inactive.
For Cc1ccc2[nH]c(CSc3nnc(NC(=O)COc4ccccc4)s3)cc(=O)c2c1 the results were Tau fibril ThT inactive, Tau fibril FP inconclusive and Tau fluor cs inactive.
For Cc1c(C(=O)NCCSCc2ccco2)cccc1[N+](=O)[O-] the results were HPGD block inactive, JMJD2E inh inactive, Tau fibril ThT inactive, ALDH1A1 inh inactive, Tau fibril FP inactive and Tau fluor cs inactive.
COC(=O)c1ccc(NC(=O)CSc2nccn2CCc2ccccc2)cc1 was read as HPGD block inactive, JMJD2E inh inactive, Tau fibril ThT inactive, ALDH1A1 inh 20µM, Tau fibril FP inactive and Tau fluor cs inactive.
For Cc1ccc(-c2csc(N)n2)s1 the results were HPGD block inactive, JMJD2E inh inactive, Tau fibril ThT 32µM, ALDH1A1 inh inconclusive, Tau fibril FP inconclusive and Tau fluor cs inactive.
Cc1c(C)c(C)c(CC2(C)CSC2)c(CC2(C)CSC2)c1C was read as HPGD block inactive and ALDH1A1 inh inactive[13.5 µM].
For COC(=O)c1ccc(NC(=O)NC(C)c2c(-n3cccc3)sc(C)c2C)cc1 (stereo not given) the results were Tau fibril ThT inactive, Tau fibril FP 17.8µM and Tau fluor cs inconclusive.
CC(/C=N/NC(=O)Cc1cccs1)=C\c1ccco1 was read as HPGD block inactive, JMJD2E inh inactive, Tau fibril ThT inactive, ALDH1A1 inh inconclusive, Tau fibril FP inactive and Tau fluor cs inactive.
COc1ccc(C(=O)C2CCCN(Cc3cccc4c3OCO4)C2)cc1OC (stereo not given) was read as JMJD2E inh inactive, Tau fibril ThT inactive, ALDH1A1 inh inactive, Tau fibril FP inactive and Tau fluor cs inactive.
Screening COc1cccc(N2C(=O)/C(=C\c3cccs3)NC2=S)c1 returned JMJD2E inh inactive, Tau fibril ThT inconclusive, ALDH1A1 inh inactive, Tau fibril FP inactive and Tau fluor cs inactive.
`Cc1[nH]nc(N=CC2=C(O)CC(c3ccco3)CC2=O)c1-c1ccccc1` (stereo not given) gave JMJD2E inh inactive, Tau fibril ThT inactive, ALDH1A1 inh inconclusive, Tau fibril FP inactive and Tau fluor cs inactive.
For CCC(C)NC(=O)CSc1nc2cc3c(cc2c(=O)n1CCCCCC(=O)NCc1ccc(OC)cc1)OCO3 (stereo not given) the results were Tau fibril ThT inactive, Tau fibril FP inactive and Tau fluor cs inactive.
Screening COc1ccc(CCNC(=O)CSc2nnnn2-c2ccccc2OC)cc1OC returned HPGD block inactive, JMJD2E inh inactive, Tau fibril ThT inactive, ALDH1A1 inh 0.28µM, Tau fibril FP inactive and Tau fluor cs inactive.
For CCOc1ccc2nc(NC(=O)Nc3cccs3)sc2c1 the results were HPGD block inactive, JMJD2E inh inactive, Tau fibril ThT inconclusive, ALDH1A1 inh inactive, Tau fibril FP inconclusive and Tau fluor cs 14µM[quencher].
For O=C1Nc2ccccc2OCc2c1cccc2[N+](=O)[O-] the results were JMJD2E inh inactive, Tau fibril ThT inactive, ALDH1A1 inh inactive, Tau fibril FP inactive and Tau fluor cs inactive.
For CCCCOc1ccc(CN2CCC(O)CC2)cc1 the results were HPGD block inactive, JMJD2E inh inactive, Tau fibril ThT inactive, ALDH1A1 inh 31.6µM, Tau fibril FP inactive and Tau fluor cs inactive.
`CCOc1ccccc1NC(=O)c1ccc(F)c(S(=O)(=O)NCc2ccc3c(c2)OCO3)c1` gave Tau fibril ThT inactive, Tau fibril FP inactive and Tau fluor cs inactive.
Cc1ccc(S(=O)(=O)c2nc(Nc3ccccc3)sc2Cl)cc1 was read as HPGD block inactive, JMJD2E inh inactive, Tau fibril ThT inactive, ALDH1A1 inh inactive, Tau fibril FP inconclusive and Tau fluor cs 14µM[quencher].
O=C(CSc1nc2ccccc2c(=O)[nH]1)c1cccs1 was read as HPGD block 13µM, JMJD2E inh inactive, Tau fibril ThT inactive, ALDH1A1 inh inactive, Tau fibril FP inactive and Tau fluor cs inactive.
`O=S(=O)(NC1c2cccc3cccc(c23)C1N1CCNCC1)c1ccc(Cl)cc1` (stereo not given) gave JMJD2E inh inactive, Tau fibril ThT inactive, ALDH1A1 inh inactive, Tau fibril FP inactive and Tau fluor cs inactive.
`Cc1ccc(-n2c(=O)c3ccc(C(=O)NCc4ccccc4Cl)cc3n(Cc3cccc(F)c3)c2=O)cc1` gave Tau fibril ThT inactive, Tau fibril FP inactive and Tau fluor cs inactive.
Screening Cc1ccc(NC(=O)CN2C(=O)S/C(=C/c3ccc(O)c([N+](=O)[O-])c3)C2=O)cc1C returned JMJD2E inh inconclusive, Tau fibril ThT 7.94µM, ALDH1A1 inh inconclusive, Tau fibril FP inconclusive and Tau fluor cs inconclusive.
Screening CCOC(=O)c1sc(NC(=O)c2cc(-c3ccc(F)cc3)on2)c(C(=O)OCC)c1C returned Tau fibril ThT inactive, Tau fibril FP inactive and Tau fluor cs inactive.
`COCCCNC(=O)c1ccc(N2CCCC2)c(NS(=O)(=O)c2ccc(C)cc2)c1` gave HPGD block inactive, JMJD2E inh inconclusive, Tau fibril ThT inconclusive, ALDH1A1 inh 14.1µM, Tau fibril FP inconclusive and Tau fluor cs inactive.
`Cn1c(=O)c2c(nc(CN3CCC(C(N)=O)CC3)n2CCc2ccccc2)n(C)c1=O` gave HPGD block inactive, JMJD2E inh inconclusive, Tau fibril ThT inactive, ALDH1A1 inh 4.5µM, Tau fibril FP inconclusive and Tau fluor cs inactive.

From PubChem
